Records with an inconclusive call do not appear. Unmarked numbers belong to inactive results. Active and inactive are the calls of the source. Unless noted, calls follow the shape of the dose curve; as a rule, active = well fitted curve in the direction sought with a large enough effect; inconclusive = small, poorly fitted or top-dose-only effect, or another doubt; inactive = no such curve, though single readings can be large; an effect the other way counts as inactive or inconclusive.
System: not listed separately
Assay: Identifying Small Molecule Inhibitors of Pancreatic Cancer Stem Cells (A2780, Spheroid) (AID 1259357); also: potency is read from the fitted curve at half-maximal effect;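 also: spheroids pre-formed over 14 days in stem cell medium on hydrogel; compound exposure lasted 48 h before the ATP luminescence read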;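 as to viability (percent of control): 100% = DMSO treated cells and 0% = wells without cells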
Details: Potency: A2780 spheroid viability; series mostly up to 46.1 µM; viability (percent of control): at the top concentration
Source text: (§1) Progenitor-like cancer cells, often referred to as cancer stem cells (CSC), are believed to be the drivers of therapeutic resistance and rapid recurrence. CSCs are postulated to reside in specific niches characterized by low oxygen tension, limited nutrient supply, and high redox load. Selectively targeting CSC, alone or in combination with cytotoxic agents, as a means to produce durable remissions is an appealing concept. Modeling these cells in in vitro setting is an important step in finding new therapies and/or targets. Multiple reports highlight that forcing cells in culture into 3-dimensionaly architectures (spheroids) re-establishes key progenitor-like transcriptional signatures. Pancreatic cancer is among the diseases with the most dismal outlook which is driven, largely, by recurance following front-line therapies. […] In hopes of deriving new insight into the targeting of these pancreatic CSCs we examined three established pancreatic cancer cell lines in cytotoxicity assays versus a collection of approved and investigational drugs. Importantly, we screened these lines as traditional monolayer (2D) and spheroid (3D) formats to gain an appreciation of agents with differential activity.
(§2) Multicellular tumor spheroids from Panc1, MiaPaCa-2, and the primary low-passage tissue culture line SB.06 were seeded in stem cell media (SCM) in nonadherent 6-well plates coated with hydrogel (Corning Life Sciences, Chelmsford, Mass) and pancreatic spheres generated for 14 days before screening. Cells were seeded into 1536-well solid-bottom white tissue culture treated Greiner Bio One Plates (789173-F) using a MultiDrop Combi (Thermofisher Scientific) dispenser and a small sterile cassette. One column was media alone to be used as a :"no cells" control. The plates were then covered with sterilized stainless steel gasketed lids from Kalypsys. After allowing cells to attach for 4 hours, 23 nL of test compound or control (negative control DMSO and positive control 9.2 uM Bortezomib-final) were added from a 1536-well polypropylene compound source plate to each well using a 1536 head pin tool from Kalypsys. Cells were then incubated for 48 hours at 37C, 95% relative humidity and 5% CO2. After 48 hours, plates were removed from the incubator and 3 uL of CellTiter-Glo (Promega) was added using an Aurora Flying Reagent Dispenser Bioraptor. Plates were incubated at room temperature for 10 minutes prior to reading the luminescence on the Viewlux (PerkinElmer). The relative luciferase units are used to calculate the percent activity using the activity of DMSO in the cells and no cells columns for normalization of no inhibition and full inhibition respectively.

SMILES | viability (percent of control) [%] | Potency
Cn1c(CCCC(=O)O)nc2cc(N(CCCl)CCCl)ccc21 | 72.9 | –
C[C@@H]1[C@@H](CC(C[C@H]2O[C@@H]3O[C@]4(C)CC[C@@H]5[C@H](C)CC[C@@H]([C@H]2C)[C@@]35OO4)C[S+](=O)([O-])c2ccc(COC(=O)N(C)C)cc2)O[C@@H]2O[C@]3(C)CC[C@H]4[C@H](C)CC[C@@H]1[C@@]24OO3 (stereo partly drawn) | – | 59 nM (active)
CN(C)CCN(C)CCc1ccc(Cl)c(Cl)c1 | 114 | –

System: not listed separately
Assay: Identifying Small Molecule Inhibitors of Pancreatic Cancer Stem Cells (A278, Adherent) (AID 1259361);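 also: viability read after 48 h compound exposure; nearly all actives have a fitted effect of over 35% in size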;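 as to viability (% of control): 100% = DMSO-treated cells and 0% = cell-free media-only wells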
Details: series mostly up to 46.1 µM; viability (% of control): at the top concentration
Outline: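 After a 4 h attachment period, compounds were pinned into wells and cultures held 48 h under standard incubator conditions. Viability was then measured as CellTiter-Glo luminescence following 10 min at room temperature.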

SMILES | viability (% of control) | IC50 (viability decrease)
Cn1c(CCCC(=O)O)nc2cc(N(CCCl)CCCl)ccc21 | 92.4 | –
C[C@@H]1[C@@H](CC(C[C@H]2O[C@@H]3O[C@]4(C)CC[C@@H]5[C@H](C)CC[C@@H]([C@H]2C)[C@@]35OO4)C[S+](=O)([O-])c2ccc(COC(=O)N(C)C)cc2)O[C@@H]2O[C@]3(C)CC[C@H]4[C@H](C)CC[C@@H]1[C@@]24OO3 (stereo partly drawn) | – | 41.8 nM (active)
CN(C)CCN(C)CCc1ccc(Cl)c(Cl)c1 | 90.2 | –

System: not listed separately
Assay: Identifying Small Molecule Inhibitors of Pancreatic Cancer Stem Cells (Panc1, Adherent) (AID 1259362); also: potency is read from the fitted curve at half-maximal effect;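 as to viability, % of control: compound exposure lasted 48 h before the viability read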
Details: Potency: viability; series mostly up to 46.1 µM; viability, % of control: at the top concentration
Source text: as §1, §2

SMILES | viability, % of control [%] | Potency
Cn1c(CCCC(=O)O)nc2cc(N(CCCl)CCCl)ccc21 | 99 | –
C[C@@H]1[C@@H](CC(C[C@H]2O[C@@H]3O[C@]4(C)CC[C@@H]5[C@H](C)CC[C@@H]([C@H]2C)[C@@]35OO4)C[S+](=O)([O-])c2ccc(COC(=O)N(C)C)cc2)O[C@@H]2O[C@]3(C)CC[C@H]4[C@H](C)CC[C@@H]1[C@@]24OO3 (stereo partly drawn) | – | 37.2 nM (active)
Cc1sc2c(c1C)C(c1ccc(Cl)cc1)=N[C@@H](CC(=O)OC(C)(C)C)c1nnc(C)n1-2 | – | 4180 nM (active)

System: not listed separately
Assay: P-glycoprotein substrates identified in KB-8-5-11 adenocarcinoma cell line, qHTS therapeutic library screen (AID 1346987); also: nearly all actives have a fitted effect of over 65% in size; also: potency is read from the fitted curve at half-maximal effect; as to activity change, negative = cytotoxicity: % is scaled to controls: 0 for no effect and ±100 for the full control effect
Details: KB-8-5-11 (P-gp overexpressing) viability, CellTiter-Glo, 72 h; series mostly up to 44.5 µM; activity change, negative = cytotoxicity: at the top concentration; outcome: at the top concentration
Outline: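 P-gp-mediated resistance screen: KB-8-5-11 cells treated 72 h with compounds in dose-response. CellTiter-Glo viability.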

SMILES | Potency | activity change, negative = cytotoxicity [%]
CC[C@@H](CO)NC(=O)[C@@H]1C=C2c3cccc4c3c(cn4C)C[C@H]2N(C)C1 | 20600 nM (active) | –
CC(C)CC(N(C)C)C1(c2ccc(Cl)cc2)CCC1 (stereo not drawn) | inactive | –
Cn1c(CCCC(=O)O)nc2cc(N(CCCl)CCCl)ccc21 | inactive | –
Cc1sc2c(c1C)C(c1ccc(Cl)cc1)=N[C@@H](CC(=O)OC(C)(C)C)c1nnc(C)n1-2 | 469 nM (active) | –
CCC(C(N)=O)N1CCCC1=O (stereo not drawn) | – | -11.5
CCCC(C)(COC(N)=O)COC(=O)NC(C)C (stereo not drawn) | inactive | –

Target: Atrial natriuretic peptide receptor 1 (Homo sapiens) (UniProt P16066)
Assay: Natriuretic polypeptide receptor (hNpr1) antagonism - Pilot screen (AID 1347049; calls by dose curve;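 also: agonist-evoked cGMP luminescence read 20 min after hNppA addition; % is scaled to controls: 0 for no effect and ±100 for the full control effect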)
Details: hNpr1 cells, antagonist mode cGMP read-out; series mostly up to 57.5 µM; activity change, negative = inhibition: at the top concentration
Outline: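 HEK293 cells co-expressing hNpr1 and the GloSensor pGS-40F cGMP luciferase sensor were preloaded with 2% GloSensor reagent for 2 h. Compounds were added for 30 min at room temperature, then cells were stimulated with 0.1 nM hNppA for 20 min before luminescence readout.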

Chain of Atrial natriuretic peptide receptor 1 (Homo sapiens) (P16066 whole entry, looked up): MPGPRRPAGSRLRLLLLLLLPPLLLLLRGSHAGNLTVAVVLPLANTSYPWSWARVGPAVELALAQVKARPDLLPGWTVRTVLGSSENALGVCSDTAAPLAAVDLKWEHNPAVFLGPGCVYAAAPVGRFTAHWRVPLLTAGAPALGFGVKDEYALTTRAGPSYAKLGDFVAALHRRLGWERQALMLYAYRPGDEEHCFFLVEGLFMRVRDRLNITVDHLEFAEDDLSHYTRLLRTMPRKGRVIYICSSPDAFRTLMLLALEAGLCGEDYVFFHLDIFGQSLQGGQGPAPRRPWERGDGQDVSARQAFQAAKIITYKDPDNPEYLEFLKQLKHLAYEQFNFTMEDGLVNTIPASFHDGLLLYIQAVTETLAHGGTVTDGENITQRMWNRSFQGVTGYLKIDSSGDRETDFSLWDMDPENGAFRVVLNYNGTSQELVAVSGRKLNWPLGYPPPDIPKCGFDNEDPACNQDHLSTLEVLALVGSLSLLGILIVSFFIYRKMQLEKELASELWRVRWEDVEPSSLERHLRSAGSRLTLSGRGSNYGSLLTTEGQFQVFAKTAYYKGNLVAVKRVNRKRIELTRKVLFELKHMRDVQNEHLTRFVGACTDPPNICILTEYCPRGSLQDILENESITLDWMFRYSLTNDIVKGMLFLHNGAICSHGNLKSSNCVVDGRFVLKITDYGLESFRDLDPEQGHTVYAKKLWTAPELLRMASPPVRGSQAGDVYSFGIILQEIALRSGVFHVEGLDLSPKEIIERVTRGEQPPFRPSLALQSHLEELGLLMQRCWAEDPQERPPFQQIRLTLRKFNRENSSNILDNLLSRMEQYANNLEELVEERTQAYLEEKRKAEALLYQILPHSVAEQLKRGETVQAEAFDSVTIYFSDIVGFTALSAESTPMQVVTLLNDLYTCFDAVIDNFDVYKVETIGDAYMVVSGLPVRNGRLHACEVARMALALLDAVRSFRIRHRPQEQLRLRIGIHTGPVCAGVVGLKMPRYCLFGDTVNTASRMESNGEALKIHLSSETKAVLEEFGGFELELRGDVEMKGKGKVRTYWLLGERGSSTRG

SMILES | activity change, negative = inhibition [%]
CC[C@@H](CO)NC(=O)[C@@H]1C=C2c3cccc4c3c(cn4C)C[C@H]2N(C)C1 | 3.31
NCC1(CC(=O)O)CCCCC1 | 14.2
CCCC(C)(COC(N)=O)COC(=O)NC(C)C (stereo not drawn) | -4.66

— PubChem BioAssay (NCATS)
